The values that follow come from PubChem BioAssay (NCATS).

Each structure is given as a SMILES string. Inconclusive results are not listed. The source made the active and inactive calls. Unless noted, how the calls were made is not given here.

Assay [1] is described as follows: qHTS profiling of the MIPE4 collection as inhibitors of Plasmodium falciparum (3D7) proliferation (AID 743344).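 Further: scaled between DMSO vehicle wells and 0.29 µM artemisinin as full inhibition.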 Particulars: P. falciparum 3D7 in erythrocytes, SYBR Green DNA fluorescence, 72 h; at 28.5 µM unless noted. In a few lines:
(§1)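 Parasite DNA was quantified by SYBR Green I fluorescence (ex 485, em 535 nm) after overnight lysis in saponin/Triton buffer at room temperature. Cultures at 0.3% parasitemia and 2.5% hematocrit were first exposed to compound for 72 h at 37 C; signals were normalised to artemisinin (0.29 uM) and vehicle wells.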

A short description of assay [2]: qHTS profiling of the MIPE4 collection as inhibitors of Plasmodium falciparum (DD2) proliferation (AID 743345). Conditions: P. falciparum Dd2 in erythrocytes, SYBR Green DNA, 72 h; at 28.5 µM unless noted. The method, boiled down:
as §1

The nature of assay [3]: qHTS profiling of the MIPE4 collection as inhibitors of Plasmodium falciparum (DD2) proliferation (Rep 2) (AID 743346). Conditions: P. falciparum Dd2 in erythrocytes, SYBR Green DNA, 72 h; at 28.5 µM unless noted. The method, boiled down: as §1
For orientation: In qHTS, concentration-response curves come from the screen itself.

Assay [4] can be described thus: qHTS profiling of the MIPE4 collection as inhibitors of Plasmodium falciparum (HB3) proliferation (AID 743347).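 Further: plate controls were DMSO vehicle wells for no effect and artemisinin wells for full effect.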 Particulars: P. falciparum HB3 in erythrocytes, SYBR Green DNA, 72 h; at 28.5 µM unless noted. In a few lines:
as §1

Assay [5] is described as follows: High-throughput drug toxicity screening in the BPDCN cell line Gen2.2 (AID 1224824).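 Further: cells exposed to compounds for 48 h before reading.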 Particulars: Gen2.2 BPDCN cells; at 45.8 µM (top of the series) unless noted. In a few lines:
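Seed 500 exponentially growing Gen2.2 cells/well; add compounds by pin tool; incubate 48 h, 37 °C, 5% CO2; add CellTiter-Glo, 15 min RT; read luminescence. % activity vs DMSO (100%) and bortezomib (0%).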

A short description of assay [6]: High-throughput drug toxicity screening in the BPDCN cell line Cal-1 (AID 1224825). Conditions: Cal-1 BPDCN cell viability, qHTS; at 45.8 µM (top of the series) unless noted. The method, boiled down: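 CellTiter-Glo luminescence after 48 h compound exposure; percent activity scaled with DMSO as 100% and bortezomib (9.2 uM final) as 0%. Cal-1 cells seeded at 500/well in RPMI, 10% FBS, no phenol red.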

A short description of assay [7]: qHTS assay for measurement of the activity of small molecule inhibitors on Zika virus induced Caspase-3 activity in human iPSC derived neural progenitor cells (hNPCs) (AID 1224857; active means well fitted inhibition curve with a large enough effect; further: % of control where 0% means no effect; nearly all actives have a fitted effect of over 65% in size). In a few lines:
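hNPCs seeded 350 cells/well, cultured 16–20 h; compounds added 1 h before ZIKV (2 FFU/cell), 37 C 6 h. Caspase-Glo 3/7 luminescence after 30 min RT; % inhibition from induction scaled to uninfected (0%) and infected (100%) wells.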

Assay [8] can be described thus: qHTS assay for measurement of the activity of small molecule inhibitors on Zika virus induced Caspase-3 activity in human astrocytoma cells (AID 1224859; active means well fitted inhibition curve with a large enough effect;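 further: plate controls were ZIKV-infected untreated cells for no effect and uninfected cells for full effect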). The method, boiled down:
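Luminescence read-out (Caspase-Glo 3/7, 30 min RT) of caspase activity in SNB-19 cells infected 6 h with ZIKV, 2 FFU/cell, after 1 h compound pretreatment; % inhibition from induction normalised to uninfected (0%) and infected (100%) wells.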

Assay [9] can be described thus: qHTS Screen of the MIPE 4.0 Collection Against Ewings Sarcoma (RDES) (AID 1259252; active means well fitted inhibition curve with a large enough effect; further: nearly all actives have a fitted effect of over 35% in size; further: potency means the concentration at half of the fitted maximal effect). In a few lines: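 Viability screen: 48 h incubation at 37C, 95% humidity, 5% CO2 with serially titrated compound, followed by CellTiter-Glo readout.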

The compound `O=C(c1ccc(F)c(F)c1Nc1ccc(I)cc1F)N1CC(O)([C@H]2CCCCN2)C1` registered a parasite growth, % of DMSO control in [1] of 11%. Further, the parasite growth remaining, % of DMSO control (lower = more inhibition) in [2] was 11.1%. The compound further returned a parasite growth, % of control (lower = inhibition) in [3] of 20.2%. Further, the growth, % of control in assay [4] is 4.74%. For the same compound, the cell viability, % of control (lower = more cytotoxic) in assay [5] worked out at 3.78%. The viability (% of control) in assay [6] was determined as 2.16%. The Potency entry in assay [7] and in assay [8] was “inactive” each time. Moreover, in assay [9], the Potency was 26.4 µM (active).
Regarding `O=C(O)c1nc(=O)[nH]c(=O)[nH]1`, the parasite growth, % of DMSO control in assay [1] came to 88.8% [at 9.64 µM]. Moreover, the parasite growth remaining, % of DMSO control (lower = more inhibition) in [2] stood at 106% [at 9.64 µM]. This compound showed a parasite growth, % of control (lower = inhibition) in assay [3] of 93.6% [at 9.64 µM]. This compound also displayed a growth, % of control in assay [4] of 89.9% [at 9.64 µM]. In assay [5], the cell viability, % of control (lower = more cytotoxic) stood at 161% [at 23.2 µM]. Moreover, in assay [6], the viability (% of control) was 99.2% [at 23.2 µM]. The Potency result in assay [7], in [8] and in assay [9] was “inactive” each time.
`CN1CCC(COc2cnc(-c3cccc(Cn4nc(-c5cccc(C#N)c5)ccc4=O)c3)nc2)CC1` displayed a parasite growth, % of DMSO control in assay [1] of 10.4%. In assay [2], the parasite growth remaining, % of DMSO control (lower = more inhibition) worked out at 10.5%. For the same compound, the parasite growth, % of control (lower = inhibition) in [3] worked out at 15.3%. The growth, % of control in assay [4] was determined as 4.54%. Also, the cell viability, % of control (lower = more cytotoxic) in assay [5] was 92.7%. For the same compound, the viability (% of control) in assay [6] was found to be 5.37%. Moreover, the Potency entry in assay [7] and in [8] was “inactive” each time. Further, the Potency in [9] was 7.43 µM (active).
Consider `Fc1ccc(C(c2ccc(F)cc2)N2CCN(CC=Cc3ccccc3)CC2)cc1`, for which the parasite growth, % of DMSO control in assay [1] turned out to be 6.36%. In addition, the parasite growth remaining, % of DMSO control (lower = more inhibition) in [2] was determined as 14.4%. The parasite growth, % of control (lower = inhibition) in [3] worked out at 44.1%. Also, the growth, % of control in assay [4] stood at 5.16%. The cell viability, % of control (lower = more cytotoxic) in [5] came to 18.7%. Moreover, in assay [6], the viability (% of control) came out at 30.9%. For the same compound, the Potency result in [7], in assay [8] and in [9] was “inactive” throughout.
In assay [1], `c1cc(OCCN2CCCCC2)cc(-c2n[nH]c3ccc(-c4ncn[nH]4)cc23)c1` had a parasite growth, % of DMSO control of 8.07%. For the same compound, the parasite growth remaining, % of DMSO control (lower = more inhibition) in assay [2] was found to be 9.76%. For the same compound, the parasite growth, % of control (lower = inhibition) in assay [3] is 9.96%. Moreover, in assay [4], the growth, % of control is 3.58%. In assay [5], the cell viability, % of control (lower = more cytotoxic) came to 107%. For the same compound, the viability (% of control) in assay [6] stood at 20.5%. Further, the Potency result in assay [7] and in [8] was “inactive” each time. The Potency in assay [9] was 10.5 µM (active).
Turning to `Cc1c(-c2cccc3c(CCCOc4cccc5ccccc45)c(C(=O)O)n(Cc4cccnc4)c23)c(COc2ccc(N3CCN([S+](=O)([O-])N(C)C)CC3)cc2)nn1C`, the parasite growth, % of DMSO control in assay [1] was determined as 5.78%. Also, the parasite growth remaining, % of DMSO control (lower = more inhibition) in assay [2] was 7.43%. Besides, in assay [3], the parasite growth, % of control (lower = inhibition) is 15.4%. In assay [4], the growth, % of control worked out at 4.06%. Moreover, the cell viability, % of control (lower = more cytotoxic) in [5] was determined as 121%. In addition, the viability (% of control) in assay [6] amounted to 86.1%. Further, the Potency result in assay [7] and in assay [8] was “inactive” in each case. In assay [9], the Potency is 16.6 µM (active).
Regarding `CNc1nc(-c2ccc3c(N)n[nH]c3c2)cc(N2C[C@@H](C(=O)NC3CCCCC3)CC[C@@H]2C)n1`, the parasite growth, % of DMSO control in [1] was determined as 5.06%. Moreover, in assay [2], the parasite growth remaining, % of DMSO control (lower = more inhibition) turned out to be 8.54%. Further, in assay [3], the parasite growth, % of control (lower = inhibition) turned out to be 11.4%. The same compound had a growth, % of control in assay [4] of 4.91%. Besides, in assay [5], the cell viability, % of control (lower = more cytotoxic) was found to be 6.94%. For the same compound, the viability (% of control) in assay [6] came to 18.1%. For the same compound, the Potency entry in [7] and in assay [8] was “inactive” in each case. The Potency in assay [9] was 6.62 µM (active).
For `Cc1cc(NC(=O)Nc2ccc(N(C)C)cc2)c2cc(F)cc(F)c2n1`, in [1], the parasite growth, % of DMSO control amounted to 9.65%. Besides, the parasite growth remaining, % of DMSO control (lower = more inhibition) in [2] came out at 46%. In assay [3], this compound had a parasite growth, % of control (lower = inhibition) of 10.9%. In [4], this compound showed a growth, % of control of 10.1%. For the same compound, the cell viability, % of control (lower = more cytotoxic) in assay [5] amounted to 149%. In assay [6], the viability (% of control) was 112%. The Potency result in [7], in [8] and in [9] was “inactive” throughout.
In the case of `O=C(NC[C@H](O)CO)c1ccncc1Nc1ccc(I)cc1F`, the parasite growth, % of DMSO control in [1] stood at 60.9%. The parasite growth remaining, % of DMSO control (lower = more inhibition) in assay [2] worked out at 101%. Moreover, the parasite growth, % of control (lower = inhibition) in [3] came to 56.7%. The compound also gave a growth, % of control in [4] of 54.8%. Also, the cell viability, % of control (lower = more cytotoxic) in [5] was found to be 5.6%. The viability (% of control) in assay [6] amounted to 12.1%. Further, the Potency result in [7] and in [8] was “inactive” throughout. For the same compound, the Potency in assay [9] is 18.7 µM (active).
On to `Cn1cnc(-c2cc3nccc(Oc4ccc(NC(=S)NC(=O)Cc5ccccc5)cc4F)c3s2)c1`, for which the parasite growth, % of DMSO control in [1] amounted to 8.29%. Further, the parasite growth remaining, % of DMSO control (lower = more inhibition) in [2] was 23.6%. This compound had a parasite growth, % of control (lower = inhibition) in assay [3] of 28.5%. Moreover, the growth, % of control in [4] is 12%. Also, in assay [5], the cell viability, % of control (lower = more cytotoxic) stood at 131%. In [6], the viability (% of control) is 8.37%. Moreover, the Potency entry in assay [7] and in [8] was “inactive” in each case. Further, the Potency in assay [9] was 20.9 µM (active).
